In PubChem BioAssay:
Active and inactive are the calls of the source.

Columns and labels:
[1] = anti-His antibody binders, primary screen, artefact control for SMM control protein annotation, biochemical, small-molecule microarray, 635 nm fluorescence (AID 1128); settings: anti-His Alexa647 antibody binding, higher = more signal;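 further: score merges feature fluorescence with signal-to-noise for each printed compound spot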
[2] = test system: Human papillomavirus type 1a E7 protein (residues 1-88); assay: HPV1a E7 small-molecule binders, primary screen, biochemical, small-molecule microarray, residues 1-88, 635 nm (AID 1129); settings: small-molecule microarray binding, fluorescence 635 nm; higher = more signal
[3] = biological target: Focal adhesion kinase 1 (Homo sapiens) (UniProt Q05397); assay: small-molecule microarray binders of FAK, primary screen, biochemical, 635/667 nm fluorescence, BSA, DTT (AID 1130); settings: PTK2 binding, 635 nm fluorescence, higher = more signal;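 further: composite of spot emission at 667 nm and signal to noise over triplicate slides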
Focal adhesion kinase 1 (Homo sapiens), sequence (Q05397 whole entry, looked up): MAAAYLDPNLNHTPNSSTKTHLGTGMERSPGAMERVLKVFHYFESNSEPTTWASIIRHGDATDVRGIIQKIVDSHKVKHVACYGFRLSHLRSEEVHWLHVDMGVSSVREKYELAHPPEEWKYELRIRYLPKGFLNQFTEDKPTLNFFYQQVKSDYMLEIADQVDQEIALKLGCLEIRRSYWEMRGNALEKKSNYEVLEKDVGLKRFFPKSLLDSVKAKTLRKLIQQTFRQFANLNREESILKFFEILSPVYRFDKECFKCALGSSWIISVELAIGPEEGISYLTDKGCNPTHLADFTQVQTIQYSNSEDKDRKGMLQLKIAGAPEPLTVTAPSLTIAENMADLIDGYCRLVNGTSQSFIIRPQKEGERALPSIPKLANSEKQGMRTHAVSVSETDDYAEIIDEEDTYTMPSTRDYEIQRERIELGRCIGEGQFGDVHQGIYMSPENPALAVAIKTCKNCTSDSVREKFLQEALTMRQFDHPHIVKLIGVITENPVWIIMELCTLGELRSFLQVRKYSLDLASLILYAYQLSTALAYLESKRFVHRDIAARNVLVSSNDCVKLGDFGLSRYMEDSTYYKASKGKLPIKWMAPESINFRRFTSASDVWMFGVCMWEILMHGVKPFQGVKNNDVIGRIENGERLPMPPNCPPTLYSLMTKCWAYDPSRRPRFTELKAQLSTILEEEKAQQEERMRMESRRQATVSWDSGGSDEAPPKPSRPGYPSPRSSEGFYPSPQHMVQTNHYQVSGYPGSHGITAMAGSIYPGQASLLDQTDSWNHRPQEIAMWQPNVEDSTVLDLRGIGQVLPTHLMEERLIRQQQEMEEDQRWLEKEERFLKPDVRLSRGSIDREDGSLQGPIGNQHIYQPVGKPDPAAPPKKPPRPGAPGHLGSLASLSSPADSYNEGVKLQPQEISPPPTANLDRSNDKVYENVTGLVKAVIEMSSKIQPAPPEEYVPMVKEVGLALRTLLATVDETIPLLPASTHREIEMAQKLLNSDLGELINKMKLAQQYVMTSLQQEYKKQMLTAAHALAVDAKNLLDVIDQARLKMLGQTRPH

[4] = test system: Fibrinogen (Alexa647-labelled); assay: fibrinogen binders on compound microarrays, profiling panel, artefact control for SMM control-protein annotation, biochemical, small-molecule microarray, 635/667 nm fluorescence (AID 1131); settings: fibrinogen-A647 binding fluorescence, higher = more signal;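 further: z-score merges 667 nm fluorescence with per-spot signal-to-noise over triplicate slides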
[5] = biological target: Follistatin (Homo sapiens) (UniProt P19883); assay: follistatin binders on small-molecule microarrays, primary screen, biochemical, small-molecule microarray, 635/667 nm fluorescence (AID 1132); settings: FST binding, 635 nm fluorescence, higher = more signal
Follistatin (Homo sapiens), sequence (P19883 whole entry, looked up): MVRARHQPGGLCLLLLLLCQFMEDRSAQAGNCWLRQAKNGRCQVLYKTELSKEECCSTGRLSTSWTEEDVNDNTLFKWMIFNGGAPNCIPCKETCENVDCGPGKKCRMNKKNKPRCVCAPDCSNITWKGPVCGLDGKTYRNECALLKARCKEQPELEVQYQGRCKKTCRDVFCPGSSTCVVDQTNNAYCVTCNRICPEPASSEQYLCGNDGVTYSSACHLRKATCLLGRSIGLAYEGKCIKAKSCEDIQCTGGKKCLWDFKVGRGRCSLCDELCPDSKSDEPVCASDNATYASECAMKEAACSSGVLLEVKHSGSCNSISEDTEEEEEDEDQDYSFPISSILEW

[6] = biological target: Fibroblast growth factor 2 (Homo sapiens) (UniProt P09038); assay: FGF2 binders on small-molecule microarrays, primary screen, biochemical, small-molecule microarray, 635/667 nm fluorescence (AID 1133); settings: small-molecule microarray binding, FGF2, fluorescence 635/667; higher = more signal
Fibroblast growth factor 2 (Homo sapiens), sequence (P09038 whole entry, looked up): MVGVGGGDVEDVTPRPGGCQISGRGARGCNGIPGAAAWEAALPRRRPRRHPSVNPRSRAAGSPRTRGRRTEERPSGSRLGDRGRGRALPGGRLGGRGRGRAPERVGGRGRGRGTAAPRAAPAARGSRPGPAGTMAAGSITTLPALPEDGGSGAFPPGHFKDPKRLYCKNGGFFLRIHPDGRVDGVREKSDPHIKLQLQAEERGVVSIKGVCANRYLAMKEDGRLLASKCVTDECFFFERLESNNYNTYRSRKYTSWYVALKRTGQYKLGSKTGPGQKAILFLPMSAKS

[7] = mitochondrial membrane potential change in A549 cells, profiling panel, cell-based, JC-1 fluorescence, basal, 24 h, 100 nL (AID 1138); settings: higher = more signal;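 further: A549 lung adenocarcinoma cells under basal conditions with no added stimulus; test concentration not given here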
Lefty1 = Lefty1 binders on small-molecule microarrays, primary screen, biochemical, small-molecule microarray, 635/667 nm fluorescence (AID 1139); settings: small-molecule microarray binding, fluorescence 635/667; higher = more signal
[8] = test system: wheat germ agglutinin (Triticum aestivum), Alexa647-labelled; assay: wheat germ agglutinin binders on compound microarrays, profiling panel, artefact control for SMM control-protein annotation, biochemical, small-molecule microarray, 635/667 nm fluorescence (AID 1140); settings: WGA-A647 binding, 635 nm fluorescence, higher = more signal;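 further: score merges 667 nm feature emission with signal to noise over triplicate slides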
[9] = biological target: Luciferin 4-monooxygenase (Photinus pyralis) (UniProt P08659); assay: firefly luciferase enzyme inhibitors, primary screen, biochemical, luminescence, purified enzyme, 2006 set (AID 1141); settings: SteadyGlo luminescence, 30 min, higher = more signal, called active from +8 up or from −8 down;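 further: cell-free assay with purified firefly luciferase at 100 ng per well in PBS; test concentration not given here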
Luciferin 4-monooxygenase (Photinus pyralis), sequence (P08659 whole entry, looked up): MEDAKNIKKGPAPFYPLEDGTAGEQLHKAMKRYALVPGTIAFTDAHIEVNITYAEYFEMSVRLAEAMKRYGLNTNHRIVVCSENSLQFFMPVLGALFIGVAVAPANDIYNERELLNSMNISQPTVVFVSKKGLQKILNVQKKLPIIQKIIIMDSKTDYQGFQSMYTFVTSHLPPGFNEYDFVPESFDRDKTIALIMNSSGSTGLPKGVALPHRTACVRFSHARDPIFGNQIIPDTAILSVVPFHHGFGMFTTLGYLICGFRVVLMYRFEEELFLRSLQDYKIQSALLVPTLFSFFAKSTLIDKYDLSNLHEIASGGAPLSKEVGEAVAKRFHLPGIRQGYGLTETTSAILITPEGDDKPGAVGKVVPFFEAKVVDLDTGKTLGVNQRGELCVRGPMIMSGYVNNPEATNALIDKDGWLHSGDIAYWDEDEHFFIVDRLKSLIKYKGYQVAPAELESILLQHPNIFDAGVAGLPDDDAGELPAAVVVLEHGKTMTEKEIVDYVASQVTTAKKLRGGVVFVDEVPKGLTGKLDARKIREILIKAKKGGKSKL

Structure (SMILES)	composite z-score [1]	composite z-score [2]	composite z-score [3]	composite z-score [4]	composite z-score [5]	composite z-score [6]	z-score [7]	composite z-score (Lefty1)	composite z-score [8]	z-score [9]
O=C1C[C@@H](O)[C@@H](O)[C@@H]2[C@@H]3C(=O)N(c4cccc(Oc5ccccc5)c4)C(=O)[C@@H]3CC[C@H]12	-0.0123	0.818	-0.031	0.345	0.505	0.31	1.23	0.471	0.268	-0.275 (inactive)
C[C@H]1CC[C@H]2C(=O)O[C@H](COc3ccc(C(C)(C)C)cc3)CN2[C@@H]1c1ccc(Br)cc1	2.63	0.243	0.189	0.503	0.0469	-0.101	0.972	0.395	0.034	-1.73 (inactive)
C#CCCCON=C1[C@H]2CCn3c(=O)n(C)c(=O)n3[C@H]2[C@H](O)[C@@H]2O[C@H]12	0.196	0.746	-0.103	0.615	0.72	0.916	1	0.363	-0.0602	-1.25 (inactive)
Cc1ccc(S(=O)(=O)N[C@H]2COC(=O)CC=C[C@@H](C)COC(=O)CC=C[C@@H]2C)cc1	-0.142	-0.408	0.309	-1.08	1.42	1.4	0.447	1.23	-0.678	-0.268 (inactive)
CC(=O)OC[C@H]1O[C@H](CC=NO[C@H](C)c2cn([C@H](CO)Cc3ccccc3)nn2)C=C[C@@H]1OC(C)=O	0.499	0.777	-0.0453	0.0573	0.69	0.494	-0.866	0.732	0.439	0.809 (inactive)
C=CC[C@@H]1C=C[C@H](ON=C2[C@H]3CCn4c(=O)n(-c5ccccc5)c(=O)n4[C@H]3[C@H](O)[C@@H]3O[C@H]23)[C@@H](CO)O1	3.31	-0.542	-0.118	0.626	0.489	0.095	-0.544	0.96	-0.0168	0.845 (inactive)
COC(=O)CC=C[C@@H](C)[C@@H](C=NO[C@@H](C)c1cn([C@H](CO)Cc2ccccc2)nn1)NS(=O)(=O)c1ccc(C)cc1	1.56	0.332	0.265	0.982	0.95	0.459	-0.517	0.681	0.0187	-1.28 (inactive)
COCOc1ccc(Br)cc1C(=O)[C@@H]1O[C@H]1c1cccc(OC)c1	-0.183	0.513	0.0147	0.488	0.339	-0.0753	1.1	0.346	0.432	-0.54 (inactive)
Cc1cc2c(nc1C)CCCCN2CC(C)ON=C1[C@H]2CCn3c(=O)n(-c4ccccc4)c(=O)n3[C@H]2[C@H](O)[C@@H]2O[C@H]12 (stereo not given in full)	0.761	-0.0951	-0.0065	0.7	0.7	0.875	-0.196	1.31	1	-0.661 (inactive)
CC(C)=CCCC(C)=CCON=C1C[C@@H](O)[C@@H](O)[C@@H]2[C@@H]3C(=O)N(c4ccc(F)cc4F)C(=O)[C@@H]3CC[C@H]12	1.33	1.21	0.631	0.333	0.705	0.256	-0.63	0.515	0.335	0.443 (inactive)
COc1ccc(O[C@H]2C=C[C@@H](c3ccccc3)O[C@@H]2CON=CC[C@@H]2C=C[C@H](OC(C)=O)[C@@H](COC(C)=O)O2)cc1	2.11	-0.311	0.178	0.516	0.229	0.107	0.124	0.257	0.807	-0.354 (inactive)
CC(C)(C)N1C(=O)[C@H]2[C@H]3[C@H](O)[C@H](O)CC(=O)[C@H]3CC[C@H]2C1=O	0.875	0.496	-0.246	0.584	0.558	0.399	-0.714	0.407	0.0902	0.206 (inactive)
O=c1n(Cc2cc3c(cc2Cl)OCO3)c(=O)n2n1CC[C@@H]1C(=NOCc3ccccc3)[C@H]3O[C@H]3[C@@H](O)[C@@H]12	0.559	0.459	-0.0758	0.623	0.444	0.784	0.679	0.716	0.125	-1.8 (inactive)
COc1ccc(O[C@H]2C=C[C@@H](c3ccccc3)O[C@@H]2CON=C2[C@H]3CCn4c(=O)n(-c5ccccc5)c(=O)n4[C@H]3[C@H](O)[C@@H]3O[C@H]23)cc1	-0.444	1.05	0.0673	0.335	0.356	0.199	-0.336	0.451	0.883	0.618 (inactive)
COc1ccc(O[C@H]2C=C[C@@H](c3ccccc3)O[C@@H]2CON=C(C)CCN2CCc3nc(-c4ccccc4)c(-c4ccccc4)cc3C2)cc1	1.38	-0.536	0.119	0.948	0.477	0.0194	1.87	0.269	0.0216	0.84 (inactive)
CCOC(=O)[C@H](Cc1ccccc1)NC(=O)CCC1CC(OC(=O)NCc2cccc3ccccc23)CC2(CCCC(COC(=O)NCc3cccc(C(F)(F)F)c3)O2)O1 (stereo not given in full)	0.419	0.565	0.219	0.193	-0.0637	0.0858	1.94	0.0217	0.0961	-0.114 (inactive)
CC(C)CON=C1C[C@@H](O)[C@@H](O)[C@@H]2[C@@H]3C(=O)N(C(C)(C)C)C(=O)[C@@H]3CC[C@H]12	1.15	-0.264	-0.0405	0.0972	-0.924	-0.546	-0.125	-0.52	-0.0283	0.473 (inactive)
